Experiment [1] can be described thus: qHTS for Inhibitors of Plasmodium falciparum (DD2) proliferation (AID 504314).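 Further: parasite DNA measured by SYBR Green fluorescence after red cell lysis; plate controls were DMSO vehicle for no effect and artemisinin wells for full effect.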 A digest of the protocol:
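Fluorescence read-out (ex 485/em 535 nm) of SYBR Green-stained parasite DNA quantifies intraerythrocytic growth. Cultures at 0.3% parasitemia and 2.5% hematocrit were treated for 72 h; data normalized to DMSO and 0.29 uM artemisinin wells.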

A short description of experiment [2]: qHTS for Inhibitors of Plasmodium falciparum (GB4) proliferation (AID 504315).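 Further: 0% = DMSO vehicle and -100% = 0.29 µM artemisinin control; nearly all actives have a fitted effect of over 50% in size.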 A digest of the protocol: (§1)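 Erythrocytes infected with P. falciparum line (0.3% parasitemia, 2.5% hematocrit final) incubated with compounds 72 h at 37 °C, 5% CO2; SYBR Green lysis buffer added, fluorescence read next day. Normalized to 0.29 uM artemisinin and DMSO.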
Experiment [3] in a line: qHTS for Inhibitors of Plasmodium falciparum (HB3) proliferation (AID 504318). Further: nearly all actives have a fitted effect of over 60% in size. Further: potency means the concentration at half of the fitted maximal effect. An outline of the steps:
as §1

A short description of experiment [4]: qHTS for Inhibitors of Plasmodium falciparum (CP250) proliferation (AID 504320).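 Further: plate controls were DMSO vehicle for no effect and 0.29 µM artemisinin control for full effect.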 An outline of the steps:
as §1

Experiment [5] deals with Atrial natriuretic peptide receptor 1 (Homo sapiens) (UniProt P16066). Briefly: Natriuretic polypeptide receptor (hNpr1) antagonism - Pilot CMLD screen (AID 1347052; calls by dose curve;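 further: cGMP level read as GloSensor luciferase luminescence after agonist stimulation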; further: potency means the concentration at half of the fitted maximal effect).
Sequence of Atrial natriuretic peptide receptor 1 (Homo sapiens) (P16066 whole entry, looked up): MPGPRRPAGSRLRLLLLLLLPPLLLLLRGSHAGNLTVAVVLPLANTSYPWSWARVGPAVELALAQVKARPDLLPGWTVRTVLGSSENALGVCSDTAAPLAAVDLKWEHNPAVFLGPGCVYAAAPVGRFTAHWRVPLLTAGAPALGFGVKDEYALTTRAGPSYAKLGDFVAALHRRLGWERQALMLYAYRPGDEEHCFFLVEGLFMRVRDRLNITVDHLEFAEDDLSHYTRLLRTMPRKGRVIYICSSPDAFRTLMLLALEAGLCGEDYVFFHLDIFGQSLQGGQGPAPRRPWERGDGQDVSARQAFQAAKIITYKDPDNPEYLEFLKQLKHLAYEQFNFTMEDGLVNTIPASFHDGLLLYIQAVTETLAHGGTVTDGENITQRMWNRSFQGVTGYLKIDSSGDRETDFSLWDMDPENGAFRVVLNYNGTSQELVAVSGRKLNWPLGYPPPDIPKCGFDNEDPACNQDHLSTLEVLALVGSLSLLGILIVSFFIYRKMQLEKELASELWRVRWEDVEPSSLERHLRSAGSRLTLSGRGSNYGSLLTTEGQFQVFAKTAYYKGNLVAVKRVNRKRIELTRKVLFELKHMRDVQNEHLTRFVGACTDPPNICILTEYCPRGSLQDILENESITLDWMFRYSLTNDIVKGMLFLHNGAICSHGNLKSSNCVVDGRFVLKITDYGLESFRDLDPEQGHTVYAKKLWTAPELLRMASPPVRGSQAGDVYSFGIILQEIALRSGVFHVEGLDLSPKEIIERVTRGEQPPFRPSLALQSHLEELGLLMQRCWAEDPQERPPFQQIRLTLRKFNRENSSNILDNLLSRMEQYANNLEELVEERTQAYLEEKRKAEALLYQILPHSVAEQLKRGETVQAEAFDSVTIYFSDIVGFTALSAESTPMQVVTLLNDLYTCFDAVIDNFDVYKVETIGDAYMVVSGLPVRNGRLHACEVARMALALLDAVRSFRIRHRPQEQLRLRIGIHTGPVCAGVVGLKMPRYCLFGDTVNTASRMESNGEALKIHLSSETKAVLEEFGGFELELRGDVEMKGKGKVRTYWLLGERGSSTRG
The target in experiment [6] is Cytochrome P450 3A4 (Homo sapiens) (UniProt P08684). As to the kind of experiment: qHTS Assay for Activators of Cytochrome P450 3A4 (AID 885). Further: nearly all actives have a fitted effect of over 65% in size. A digest of the protocol: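 Quantitative HTS format: compounds preincubated with 20nM human CYP3A4 and Luciferin-PPXE substrate at KM, reaction started by NADPH regeneration, stopped after 60 min, luciferase luminescence read 20 min later.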
Sequence of Cytochrome P450 3A4 (Homo sapiens) (P08684 whole entry, looked up): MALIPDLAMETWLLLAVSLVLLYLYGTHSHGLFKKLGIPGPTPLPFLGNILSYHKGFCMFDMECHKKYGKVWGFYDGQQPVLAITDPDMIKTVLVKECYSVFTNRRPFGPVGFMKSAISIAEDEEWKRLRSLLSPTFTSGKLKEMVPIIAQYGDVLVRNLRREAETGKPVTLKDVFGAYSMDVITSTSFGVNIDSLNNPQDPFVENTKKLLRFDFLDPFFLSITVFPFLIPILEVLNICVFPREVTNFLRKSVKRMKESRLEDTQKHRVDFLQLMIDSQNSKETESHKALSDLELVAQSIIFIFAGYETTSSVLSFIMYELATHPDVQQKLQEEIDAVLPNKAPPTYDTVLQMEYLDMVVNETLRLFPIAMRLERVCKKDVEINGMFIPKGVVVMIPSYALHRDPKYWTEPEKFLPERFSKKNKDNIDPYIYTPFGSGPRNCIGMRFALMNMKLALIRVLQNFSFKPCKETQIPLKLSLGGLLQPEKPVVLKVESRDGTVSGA
Background: qHTS replaces the single test concentration by a dilution series.

The target of experiment [7] is Cytochrome P450 2C19 (Homo sapiens) (UniProt P33261). As to the kind of experiment: qHTS Assay for Inhibitors and Substrates of Cytochrome P450 2C19 (AID 899). Further: potency means the concentration at half of the fitted maximal effect; nearly all actives have a fitted effect of over 60% in size. An outline of the steps: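 Luminescent read-out of luciferin formed from Luciferin-H EGE (10uM, equal to KM). Enzyme 5nM in 50mM KPO4; compound added, 10 min at 37C, then NADPH regenerating system for 60 min at 37C. Full inhibition defined by 57uM ketoconazole.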
Sequence of Cytochrome P450 2C19 (Homo sapiens) (P33261 whole entry, looked up): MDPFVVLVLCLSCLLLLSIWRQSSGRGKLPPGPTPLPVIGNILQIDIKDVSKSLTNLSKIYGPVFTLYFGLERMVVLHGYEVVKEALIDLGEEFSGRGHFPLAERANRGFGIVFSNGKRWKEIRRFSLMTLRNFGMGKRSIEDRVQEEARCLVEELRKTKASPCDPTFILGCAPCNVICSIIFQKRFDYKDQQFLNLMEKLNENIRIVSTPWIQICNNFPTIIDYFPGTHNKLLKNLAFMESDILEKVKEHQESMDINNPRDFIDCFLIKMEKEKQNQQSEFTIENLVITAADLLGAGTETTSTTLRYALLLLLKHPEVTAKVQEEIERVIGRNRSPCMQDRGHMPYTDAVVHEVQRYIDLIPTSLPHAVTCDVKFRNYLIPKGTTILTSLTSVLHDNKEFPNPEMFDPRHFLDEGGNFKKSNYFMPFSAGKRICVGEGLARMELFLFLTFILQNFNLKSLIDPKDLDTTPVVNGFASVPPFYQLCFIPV

Results filed as inconclusive are left out. The source holds several records for some structures; these can differ, active in one and inactive in another. Active and inactive are the calls of the source. Unless noted, the call rests on the fitted dose curve; in most records, active means well fitted curve in the direction sought with a large enough effect; inconclusive means small, poorly fitted or top-dose-only effect, or another doubt; inactive means no such curve, though single readings can be large; an effect the other way counts as inactive or inconclusive.

As for `N#Cc1ccc2c(c1)C[C@]1(c3ccsc3)Oc3c(c(=O)oc4ccccc34)[C@H]2O1`, the Potency result in experiment [1], in experiment [2], in experiment [3], in experiment [4] and in experiment [5] was “inactive” each time.

Turning to `COc1ccc(-c2nc3c(c4c2C[C@H](c2ccccc2)OC4)CN(C(=O)NCc2ccco2)CC3)c(C)c1`, the activity, negative = inhibition in experiment [1] is -0.324% [at 1.12 µM] (inactive). The Potency result in experiment [2], in experiment [3], in experiment [4] and in experiment [5] was “inactive” in each case.

For the molecule `COc1ccc(-c2nc(-c3ccccc3)oc2Nc2ccc3ccccc3c2)cc1`, the Potency result in experiment [1], in experiment [2], in experiment [3], in experiment [4] and in experiment [5] was “inactive” throughout.

Regarding `COc1cc(O)c(C(=O)C=Cc2ccccc2)c(O)c1`, the Potency entry in experiment [1], in experiment [2], in experiment [3], in experiment [4] and in experiment [5] was “inactive” each time.

Consider `COC(=O)C1(C(=O)OC)CC=CCc2ccccc2[C@H]1C[N+](=O)[O-]`, for which the Potency entry in experiment [1], in experiment [2], in experiment [3], in experiment [4] and in experiment [5] was “inactive” each time.

Take `CC(CCN1CCCc2nc(C)c(C)cc21)=NO[C@@H](C)c1cc(-c2c(C)cc(C)cc2C)no1`: the Potency entry in experiment [1], in experiment [2], in experiment [3], in experiment [4] and in experiment [5] was “inactive” throughout.

`C=CCOC(=O)N[C@H](C[N+](=O)[O-])c1ccccc1`: the Potency result in experiment [1], in experiment [2], in experiment [3], in experiment [4] and in experiment [5] was “inactive” in each case.

`C=CC[C@@H]1C=C[C@H](ON=C(C)CCN2CCCCc3nc(C)c(C)cc32)[C@H](CO)O1`: the Potency entry in experiment [1], in experiment [2], in experiment [3], in experiment [4] and in experiment [5] was “inactive” each time.

Turning to `FC(F)(F)c1ccc(-c2nc(-c3ccccc3)oc2Nc2ccc3ccccc3c2)cc1`, the Potency result in experiment [1], in experiment [2], in experiment [3], in experiment [4] and in experiment [5] was “inactive” throughout.

In the case of `C=CC1=C2C=C(C3CC3)N(CC(C)C)C=C2C(=O)C(C)(OC(=O)c2ccco2)C1=O` (stereo not drawn), the activity, negative = inhibition in experiment [1] is -0.305% [at 1.12 µM] (inactive). For the same molecule, the Potency entry in experiment [2], in experiment [3], in experiment [4] and in experiment [5] was “inactive” each time.

For `CC(CCN1CCc2nc(-c3ccccc3)c(-c3ccccc3)cc2C1)=NOC[C@@H](O)COCc1ccco1`, the Potency result in experiment [1], in experiment [2], in experiment [3], in experiment [4] and in experiment [5] was “inactive” throughout.

Consider `COC(=O)CCC(=O)OC1(C)C(=O)C=C2C=C3CCCN3C=C2C1=O` (stereo not drawn), for which the Potency result in experiment [1], in experiment [2], in experiment [3], in experiment [4] and in experiment [5] was “inactive” each time.

Consider `CCCC[C@@H]1CN2[C@H](c3ccc(Br)cc3)[C@H](C)CC[C@H]2C(=O)O1`, for which the activity change, positive = activation in experiment [6] is -42.5% [at 11.4 µM] (inactive). Moreover, the Potency in experiment [7] was 3980 nM (active); in experiment [5], 944 nM (active). Besides, the Potency result in experiment [1], in experiment [2] and in experiment [3] was “inactive” throughout.

As for `CC(=O)OC[C@H]1O[C@H](CCON=C(C)CCN2CCCCc3nc(C)c(C)cc32)C=C[C@H]1OC(C)=O`, the Potency entry in experiment [1], in experiment [2], in experiment [3], in experiment [4] and in experiment [5] was “inactive” in each case.

For `COC1=C[C@H](C(=O)NCc2ccccc2)[C@H](C)[C@@H](c2ccccc2)CC1=O`, the Potency entry in experiment [1], in experiment [2], in experiment [4] and in experiment [5] was “inactive” throughout.

For `CCN1C(=O)[C@@H]2[C@H]3[C@H](O)[C@H](O)CC(=NO[C@@H]4O[C@H](COC(C)=O)[C@@H](OC(C)=O)[C@H](OC(C)=O)[C@@H]4OC(C)=O)[C@@H]3CC[C@H]2C1=O`, the Potency entry in experiment [1], in experiment [2], in experiment [3], in experiment [4] and in experiment [5] was “inactive” in each case.

For the molecule `C=CCN1c2ccccc2[C@]23CCC(=O)N(Cc4ccco4)C2=NC(C(=O)OC)=C(C(=O)OC)[C@H]13`, the Potency result in experiment [1], in experiment [2], in experiment [3], in experiment [4] and in experiment [5] was “inactive” in each case.

In the case of `COC(=O)CC=C[C@@H](C)[C@@H](C=NOC[C@@H](O)COCc1ccco1)NS(=O)(=O)c1ccc(C)cc1`, the Potency result in experiment [1], in experiment [2], in experiment [4] and in experiment [5] was “inactive” in each case.

As to `COC(=O)C1=C(C(=O)OC)[C@@H]2N(C)c3ccccc3[C@@]23CCC(=O)N(Cc2ccc(OC)cc2)C3=N1`, the Potency result in experiment [1], in experiment [2], in experiment [4] and in experiment [5] was “inactive” throughout.

For `CC(C)=CCCC(C)=CCON=C1C[C@@H](O)[C@@H](O)[C@@H]2[C@H]3C(=O)N(c4ccc(F)cc4F)C(=O)[C@@H]3CC[C@H]12`, the Potency entry in experiment [1], in experiment [2], in experiment [3], in experiment [4] and in experiment [5] was “inactive” in each case.

For `CC(CCC(=O)OC[C@H]1O[C@H](C#Cc2ccccc2)C=C[C@H]1Oc1ccc(C)cc1)=NO[C@H](C)c1cn([C@H](CO)Cc2ccccc2)nn1`, the Potency result in experiment [1], in experiment [2], in experiment [4] and in experiment [5] was “inactive” each time.

On to `CC(C)=CCCC(C)=CCON=C1C[C@@H](O)[C@@H](O)[C@@H]2[C@H]3C(=O)N(Cc4ccc5c(c4)OCO5)C(=O)[C@@H]3CC[C@H]12`, for which the Potency result in experiment [1], in experiment [2], in experiment [4] and in experiment [5] was “inactive” in each case.

`CCCCC[C@]12Cc3cc(OC)c(OC)cc3[C@H](O1)c1c(cc(C)n(-c3ccccc3)c1=O)O2`: the Potency result in experiment [1], in experiment [2], in experiment [4] and in experiment [5] was “inactive” in each case. Also, the Potency in experiment [3] was 2.94 µM (active) and inactive.

Take `C=CC1=C2C=C(C3CC3)N(c3ccc(OC)cc3)C=C2C(=O)C(C)(OC(=O)c2ccco2)C1=O` (stereo not drawn): in experiment [1], the activity, negative = inhibition is 0.839% [at 1.12 µM] (inactive). For the same molecule, the Potency entry in experiment [2], in experiment [4] and in experiment [5] was “inactive” in each case.

For the molecule `C=CCOC(=O)NC(c1ccc(F)c(F)c1)C(C(C)=O)C(=O)OC` (stereo not drawn), the Potency result in experiment [1], in experiment [2], in experiment [3], in experiment [4] and in experiment [5] was “inactive” in each case.

For the molecule `CC(CCN1CCCCc2nc(C)c(C)cc21)=NO[C@H](C)c1cn([C@H](CO)Cc2ccccc2)nn1`, the Potency entry in experiment [1], in experiment [2], in experiment [4] and in experiment [5] was “inactive” each time.

In the case of `COC(=O)[C@]1(C=C2c3ccccc3C[C@H](OC)[C@@H]2C)[C@@H]2CC=C[C@@H]21`, the Potency entry in experiment [1], in experiment [2], in experiment [4] and in experiment [5] was “inactive” in each case.

`CCCCCCN1C(=O)CC[C@@]23C1=NC(C(=O)OC)=C(C(=O)OC)[C@@H]2N(Cc1ccccc1)c1ccccc13`: the Potency entry in experiment [1], in experiment [2], in experiment [3], in experiment [4] and in experiment [5] was “inactive” throughout.

Values taken from PubChem BioAssay (NCATS).
